# Laboratory results taken from the supplement of paper PMC9023506.
# Where a name gives a salt, the structure may show the parent alone.
# Tested on: Danio rerio larvae (5 dpf)
# Assay: excitability to 1-s acoustic pulses, difference vs DMSO (percentage points (treated minus DMSO)); higher = more of the behaviour than the DMSO vehicle control
# Conditions: 10 µM; exposure time: 3 h pre-incubation + 3 h imaging
# How it was run: (§1)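 5-dpf wild-type zebrafish larvae in 96-well ProxiPlates were exposed to library drugs at 10 µM (diluted 1000× from DMSO stocks into egg water). There were 48 larvae per drug, exposed 3 h before and 3 h during imaging at 28.5 °C. Images taken every 6 s covered a 3-h program of rest, moving coloured lines and acoustic pulses, and an ImageJ macro scored movement and upper-half location. Each behaviour score is the treated-group mean minus the DMSO vehicle mean, in percentage points.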
row,Compound,excitability to 1-s acoustic pulses
1,O=C1CCc2ccc(OCCCCN3CCN(c4cccc(Cl)c4Cl)CC3)cc2N1 [Aripiprazole],16.5
2,CC(C)C(=O)OCC(=O)[C@@]12O[C@H](C3CCCCC3)O[C@@H]1C[C@H]1[C@@H]3CCC4=CC(=O)C=C[C@]4(C)[C@H]3[C@@H](O)C[C@@]12C [Ciclesonide],4.96
3,Cn1cnc([N+](=O)[O-])c1Sc1ncnc2[nH]cnc12 [Azathioprine],-0.039
4,CCCCCOC(=O)Nc1nc(=O)n([C@@H]2O[C@H](C)[C@@H](O)[C@H]2O)cc1F [Capecitabine],4.17
5,Cc1ccc(-c2cc(C(F)(F)F)nn2-c2ccc(S(N)(=O)=O)cc2)cc1 [Celecoxib],6.46
6,CCCCc1nc(Cl)c(CO)n1Cc1ccc(-c2ccccc2-c2nnn[nH]2)cc1 [Losartan potassium],5.58
7,CCCCCCCCc1ccc(CCC(N)(CO)CO)cc1,14.4
8,CN1CCN2c3ncccc3Cc3ccccc3C2C1 (configuration not stated) [Mirtazapine],0.878
9,COc1cc(Nc2c(C#N)cnc3cc(OCCCN4CCN(C)CC4)c(OC)cc23)c(Cl)cc1Cl [Bosutinib],6.48
10,Nc1nc2c(ncn2COCCO)c(=O)[nH]1 [Acyclovir],0.524

# Tested on: Danio rerio larvae (5 dpf)
# Assay: activity during period 15 (no stimuli), difference vs DMSO (percentage points (treated minus DMSO)); higher = more of the behaviour than the DMSO vehicle control
# Conditions: 10 µM; exposure time: 3 h pre-incubation + 3 h imaging
# How it was run: as §1
row,Compound,activity during period 15
1,CCOc1nc2cccc(C(=O)O)c2n1Cc1ccc(-c2ccccc2-c2nnn[nH]2)cc1 [Candesartan],-1.51
2,CCCCC(=O)N(Cc1ccc(-c2ccccc2-c2nnn[nH]2)cc1)[C@H](C(=O)O)C(C)C [Valsartan],9.35
3,OC(CNCC(O)C1CCc2cc(F)ccc2O1)C1CCc2cc(F)ccc2O1 (configuration not stated) [Nebivolol hydrochloride],14
4,CN[C@H]1CC[C@@H](c2ccc(Cl)c(Cl)c2)c2ccccc21 [Sertraline hydrochloride],-26
5,COc1ccc([C@@H]2Sc3ccccc3N(CCN(C)C)C(=O)[C@@H]2OC(C)=O)cc1 [Diltiazem hydrochloride],-3.65
6,Nc1nc(F)nc2c1ncn2[C@@H]1O[C@H](CO)[C@@H](O)[C@@H]1O [Fludarabine],-6.57
7,Nc1nc(Cl)nc2c1ncn2[C@@H]1O[C@H](CO)[C@@H](O)[C@@H]1F [Clofarabine],-4.3
8,CCCCCOC(=O)Nc1nc(=O)n([C@@H]2O[C@H](C)[C@@H](O)[C@H]2O)cc1F [Capecitabine],2.91
9,CCN(CC)CCNC(=O)c1c(C)[nH]c(/C=C2\C(=O)Nc3ccc(F)cc32)c1C [Sunitinib malate],-14.6
10,CCOc1nc2cccc(C(=O)O)c2n1Cc1ccc(-c2ccccc2-c2noc(=O)[nH]2)cc1 [Azilsartan],3.86
11,Cc1ccc(NC(=O)c2ccc(CN3CCN(C)CC3)cc2)cc1Nc1nccc(-c2cccnc2)n1 [Imatinib mesylate],-11.6
12,Cc1ccc(-c2cc(C(F)(F)F)nn2-c2ccc(S(N)(=O)=O)cc2)cc1 [Celecoxib],3.28
13,CCCCc1nc(Cl)c(CO)n1Cc1ccc(-c2ccccc2-c2nnn[nH]2)cc1 [Losartan potassium],3.67
14,C=CC(=O)N1CCC[C@@H](n2nc(-c3ccc(Oc4ccccc4)cc3)c3c(N)ncnc32)C1 [Ibrutinib],-4.55
15,CN1CCN2c3ncccc3Cc3ccccc3C2C1 (configuration not stated) [Mirtazapine],4.7
16,COCCCOc1cc(C[C@@H](C[C@H](N)[C@@H](O)C[C@H](C(=O)NCC(C)(C)C(N)=O)C(C)C)C(C)C)ccc1OC [Aliskiren hemifumarate],-3.61
17,Nc1nc(NC2CC2)c2ncn([C@H]3C=C[C@@H](CO)C3)c2n1 [Abacavir hemisulfate],-3.3

# Tested on: Danio rerio larvae (5 dpf)
# Assay: optomotor response to blue moving lines, difference vs DMSO (percentage points (treated minus DMSO)); higher = more of the behaviour than the DMSO vehicle control
# Conditions: 10 µM; exposure time: 3 h pre-incubation + 3 h imaging
# How it was run: as §1
row,Compound,optomotor response to blue moving lines
1,O=C1CCc2ccc(OCCCCN3CCN(c4cccc(Cl)c4Cl)CC3)cc2N1 [Aripiprazole],-0.0385
2,CCOc1nc2cccc(C(=O)O)c2n1Cc1ccc(-c2ccccc2-c2nnn[nH]2)cc1 [Candesartan],9.66
3,OC(CNCC(O)C1CCc2cc(F)ccc2O1)C1CCc2cc(F)ccc2O1 (configuration not stated) [Nebivolol hydrochloride],-16.6
4,COc1ccc([C@@H]2Sc3ccccc3N(CCN(C)C)C(=O)[C@@H]2OC(C)=O)cc1 [Diltiazem hydrochloride],-5.83
5,Nc1nc(Cl)nc2c1ncn2[C@@H]1O[C@H](CO)[C@@H](O)[C@@H]1F [Clofarabine],4.47
6,Cn1cnc([N+](=O)[O-])c1Sc1ncnc2[nH]cnc12 [Azathioprine],9.74
7,CCN(CC)CCNC(=O)c1c(C)[nH]c(/C=C2\C(=O)Nc3ccc(F)cc32)c1C [Sunitinib malate],-5.69
8,CCOc1nc2cccc(C(=O)O)c2n1Cc1ccc(-c2ccccc2-c2noc(=O)[nH]2)cc1 [Azilsartan],7.48
9,Cc1ccc(NC(=O)c2ccc(CN3CCN(C)CC3)cc2)cc1Nc1nccc(-c2cccnc2)n1 [Imatinib mesylate],-0.219
10,CCOC(=O)[C@H](CCc1ccccc1)N[C@@H](C)C(=O)N1[C@H](C(=O)O)C[C@@H]2CCC[C@@H]21 [Ramipril],4.54
11,Cc1cc2c(s1)Nc1ccccc1N=C2N1CCN(C)CC1 [Olanzapine],16
12,C=CC(=O)N1CCC[C@@H](n2nc(-c3ccc(Oc4ccccc4)cc3)c3c(N)ncnc32)C1 [Ibrutinib],6.42
13,Nc1ccn([C@@H]2O[C@H](CO)[C@@H](O)C2(F)F)c(=O)n1 [Gemcitabine hydrochloride],3.79
14,CCCCCCCCc1ccc(CCC(N)(CO)CO)cc1,-1.76
15,CN1CCN2c3ncccc3Cc3ccccc3C2C1 (configuration not stated) [Mirtazapine],-2.95
16,CC(C)OC(=O)C(C)(C)Oc1ccc(C(=O)c2ccc(Cl)cc2)cc1 [Fenofibrate],12.7
17,NS(=O)(=O)c1cc(C(=O)O)c(NCc2ccco2)cc1Cl [Furosemide],6.22
18,COc1cc(Nc2c(C#N)cnc3cc(OCCCN4CCN(C)CC4)c(OC)cc23)c(Cl)cc1Cl [Bosutinib],-9.89
19,Nc1nc2c(ncn2COCCO)c(=O)[nH]1 [Acyclovir],10.2
20,CC(C)(C#N)c1cc(Cn2cncn2)cc(C(C)(C)C#N)c1 [Anastrozole],-5.16
